Reference: PubChem BioAssay AID1159580 (chemical genetic matrix, 2015)
Values joined by “and” are separate entries in the source; they are usually repeats but may differ in a detail not shown here. Identical values can stand only once. Hit rate of the full screen: of about 5,500 compounds, about 2,000 (36%) were called active. Roughly 18% stayed inconclusive and do not appear here. Rule as the data show it: active = normalized growth mostly below about 0.91 (no sharp cut-off); inconclusive = no clear call, values can overlap the other calls; inactive = mostly above about 0.92. The list shows a part of the results.

Test: chemical genetic growth profiling, strain panel (AID 1159580);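 also: tested at 20 µM; growth read once vehicle control cultures reached saturation at 30 °C; 1 = growth at the plate median or of vehicle wells; lower values mean less growth of the strain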
Details: growth OD

Measured: normalized growth

CCCN(CCC)C(=O)C(CCC(=O)O)NC(=O)c1ccccc1 (stereo unspecified)
inactive: S. cerevisiae deletion strains, locus YJR075W, strain HOC1, stronger effect = lower value 0.988 | S. cerevisiae deletion strains, locus YKL009W, strain mrt4, stronger effect = lower value 1.02 | S. cerevisiae deletion strains, locus YKL068W, stronger effect = lower value 0.975 | S. cerevisiae deletion strains, locus YKL085W, strain MDH1 (second series), stronger effect = lower value 0.987 | S. cerevisiae deletion strains, locus YKL085W, strain MDH1, stronger effect = lower value 0.987 | S. cerevisiae deletion strains, locus YKL160W, strain elf1, stronger effect = lower value 1.01 | S. cerevisiae deletion strains, locus YKL190W, strain CNB1, stronger effect = lower value 0.988 | S. cerevisiae deletion strains, locus YKR001C, strain vps1, stronger effect = lower value 0.995 | S. cerevisiae deletion strains, locus YKR026C, strain gcn3, stronger effect = lower value 0.974 | S. cerevisiae deletion strains, locus YKR091W, strain srl3, stronger effect = lower value 0.985 | S. cerevisiae deletion strains, locus YLL001W, strain dnm1, stronger effect = lower value 0.973 | S. cerevisiae deletion strains, locus YLL026W, stronger effect = lower value 0.993 | S. cerevisiae deletion strains, locus YLL041C, strain sdh2, stronger effect = lower value 0.982 | S. cerevisiae deletion strains, locus YLR027C, strain aat2, stronger effect = lower value 0.982 | S. cerevisiae deletion strains, locus YLR039C, strain RIC1, stronger effect = lower value 0.987 | S. cerevisiae deletion strains, locus YLR058C, strain SHM2, stronger effect = lower value 0.997 | S. cerevisiae deletion strains, locus YLR102C, strain apc9, stronger effect = lower value 0.986 | S. cerevisiae deletion strains, locus YLR113W, strain HOG1, stronger effect = lower value 0.96 | S. cerevisiae deletion strains, locus YLR221C, strain rsa3, stronger effect = lower value 0.988 | S. cerevisiae deletion strains, locus YLR258W, strain gsy2, stronger effect = lower value 0.973 | S. cerevisiae deletion strains, locus YLR262C, strain YPT6 (second series), stronger effect = lower value 0.968 | S. cerevisiae deletion strains, locus YLR262C, strain YPT6, stronger effect = lower value 0.998 | S. cerevisiae deletion strains, locus YLR268W, strain sec22, stronger effect = lower value 0.955 | S. cerevisiae deletion strains, locus YLR320W, strain mms22, stronger effect = lower value 0.987 | S. cerevisiae deletion strains, locus YLR330W, strain CHS5, stronger effect = lower value 0.995 | S. cerevisiae deletion strains, locus YLR342W, strain FKS1 (second series), stronger effect = lower value 1.08 | S. cerevisiae deletion strains, locus YLR342W, strain FKS1, stronger effect = lower value 0.989 | S. cerevisiae deletion strains, locus YLR357W, strain rsc2, stronger effect = lower value 0.964 | S. cerevisiae deletion strains, locus YLR370C, strain arc18, stronger effect = lower value 0.984 | S. cerevisiae deletion strains, locus YLR371W, strain rom2, stronger effect = lower value 0.986 | S. cerevisiae deletion strains, locus YLR384C, strain iki3, stronger effect = lower value 0.982 | S. cerevisiae deletion strains, locus YLR418C, strain cdc73, stronger effect = lower value 1 | S. cerevisiae deletion strains, locus YML016C, strain PPZ1, stronger effect = lower value 1.01 | S. cerevisiae deletion strains, locus YML032C, strain rad52, stronger effect = lower value 0.982 | S. cerevisiae deletion strains, locus YML120C, strain ndi1, stronger effect = lower value 0.988 | S. cerevisiae deletion strains, locus YML124C, strain tub3, stronger effect = lower value 0.988 | S. cerevisiae deletion strains, locus YMR058W, strain fet3, stronger effect = lower value 0.983 | S. cerevisiae deletion strains, locus YMR078C, strain ctf18, stronger effect = lower value 0.985 | S. cerevisiae deletion strains, locus YMR125W, strain sto1, stronger effect = lower value 0.975 | S. cerevisiae deletion strains, locus YMR129W, stronger effect = lower value 1 | S. cerevisiae deletion strains, locus YMR205C, strain PFK2, stronger effect = lower value 0.992 | S. cerevisiae deletion strains, locus YMR223W, strain ubp8, stronger effect = lower value 1.02 | S. cerevisiae deletion strains, locus YMR231W, strain pep5, stronger effect = lower value 0.976 | S. cerevisiae deletion strains, locus YMR263W, strain SAP30, stronger effect = lower value 0.99 and 1.01 | S. cerevisiae deletion strains, locus YMR307W, strain GAS1, stronger effect = lower value 1.06 and 0.989 | S. cerevisiae deletion strains, locus YNL067W, strain RPL9B, stronger effect = lower value 0.982 | S. cerevisiae deletion strains, locus YNL071W, strain lat1, stronger effect = lower value 1 | S. cerevisiae deletion strains, locus YNL128W, strain TEP1, stronger effect = lower value 0.983 | S. cerevisiae deletion strains, locus YNL153C, strain GIM3, stronger effect = lower value 1 and 1.01 | S. cerevisiae deletion strains, locus YNL175C, strain NOP13, stronger effect = lower value 1.01 | S. cerevisiae deletion strains, locus YNL183C, strain NPR1, stronger effect = lower value 0.933 | S. cerevisiae deletion strains, locus YNL197C, strain WHI3, stronger effect = lower value 1.08 | S. cerevisiae deletion strains, locus YNL209W, strain ssb2, stronger effect = lower value 0.979 | S. cerevisiae deletion strains, locus YNL224C, strain SQS1, stronger effect = lower value 1 | S. cerevisiae deletion strains, locus YNL233W, strain BNI4, stronger effect = lower value 0.989 | S. cerevisiae deletion strains, locus YNL248C, strain rpa49, stronger effect = lower value 0.948 | S. cerevisiae deletion strains, locus YNL250W, strain rad50, stronger effect = lower value 0.982 | S. cerevisiae deletion strains, locus YNL271C, strain bni1, stronger effect = lower value 0.988 | S. cerevisiae deletion strains, locus YNL298W, strain CLA4, stronger effect = lower value 0.998 | S. cerevisiae deletion strains, locus YNL307C, strain MCK1, stronger effect = lower value 0.996 | S. cerevisiae deletion strains, locus YNL322C, strain KRE1 (second series), stronger effect = lower value 0.99 | S. cerevisiae deletion strains, locus YNL322C, strain KRE1, stronger effect = lower value 0.982 and 1.01 | S. cerevisiae deletion strains, locus YNR049C, strain mso1, stronger effect = lower value 0.968 | S. cerevisiae deletion strains, locus YNR052C, strain pop2, stronger effect = lower value 0.991 | S. cerevisiae deletion strains, locus YOL006C, strain TOP1, stronger effect = lower value 0.957 | S. cerevisiae deletion strains, locus YOL012C, strain htz1 1.01 | S. cerevisiae deletion strains, locus YOL147C, strain pex11, stronger effect = lower value 0.995 | S. cerevisiae deletion strains, locus YOR001W, strain rrp6, stronger effect = lower value 0.984 | S. cerevisiae deletion strains, locus YOR061W, strain CKA2, stronger effect = lower value 1.01 | S. cerevisiae deletion strains, locus YOR069W, strain VPS5, stronger effect = lower value 0.997 | S. cerevisiae deletion strains, locus YOR070C, strain gyp1, stronger effect = lower value 0.99 | S. cerevisiae deletion strains, locus YOR080W, strain dia2, stronger effect = lower value 0.969 | S. cerevisiae deletion strains, locus YOR083W, strain WHI5 (second series), stronger effect = lower value 1.01 | S. cerevisiae deletion strains, locus YOR083W, strain WHI5, stronger effect = lower value 0.98 | S. cerevisiae deletion strains, locus YOR106W, strain vam3, stronger effect = lower value 0.975 | S. cerevisiae deletion strains, locus YOR136W, strain idh2, stronger effect = lower value 0.989 | S. cerevisiae deletion strains, locus YOR144C, strain elg1, stronger effect = lower value 0.977 | S. cerevisiae deletion strains, locus YOR184W, strain ser1, stronger effect = lower value 0.993 | S. cerevisiae deletion strains, locus YOR231W, strain MKK1, stronger effect = lower value 0.978 | S. cerevisiae deletion strains, locus YOR265W, strain rbl2, stronger effect = lower value 0.987 | S. cerevisiae deletion strains, locus YOR270C, strain vph1, stronger effect = lower value 0.919 | S. cerevisiae deletion strains, locus YOR290C, strain snf2, stronger effect = lower value 0.988 | S. cerevisiae deletion strains, locus YOR316C, strain cot1, stronger effect = lower value 0.977 | S. cerevisiae deletion strains, locus YPL051W, strain arl3, stronger effect = lower value 0.987 | S. cerevisiae deletion strains, locus YPL055C, strain LGE1, stronger effect = lower value 0.99 and 1.01 | S. cerevisiae deletion strains, locus YPL078C, strain atp4, stronger effect = lower value 0.992 | S. cerevisiae deletion strains, locus YPL106C, strain sse1, stronger effect = lower value 0.955 | S. cerevisiae deletion strains, locus YPL240C, strain hsp82, stronger effect = lower value 0.986 | S. cerevisiae deletion strains, locus YPL241C, strain CIN2, stronger effect = lower value 1 | S. cerevisiae deletion strains, locus YPL256C, strain CLN2, stronger effect = lower value 0.965 | S. cerevisiae deletion strains, locus YPR119W, strain clb2, stronger effect = lower value 0.989 | S. cerevisiae deletion strains, locus YPR141C, strain kar3, stronger effect = lower value 0.984 | S. cerevisiae deletion strains, locus YPR163C, strain tif3, stronger effect = lower value 0.977 | S. cerevisiae deletion strains, locus YPR167C, strain met16, stronger effect = lower value 0.983 | S. cerevisiae deletion strains, strain wtn01, stronger effect = lower value 0.987 | S. cerevisiae strains, strain wild type, stronger effect = lower value 1
